Measurements: the supplement of paper PMC8975748
Where a name gives a salt, the structure may show the parent alone.

These molecules were tested on Saccharomyces cerevisiae BY4741 SeMeCo community (assay: z-score of subpopulation abundance vs DMSO median, subpopulation auxotrophic for L; higher = larger share of this subpopulation than in DMSO controls). Conditions: 10 µM; 24 h; SM minimal medium; subpopulation (auxotrophy): L.
In short: (§1)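 Automated confocal microscopy of paraformaldehyde-fixed cells was used to follow a Saccharomyces cerevisiae BY4741 community carrying four plasmids, each restoring one auxotrophy and encoding a distinct fluorescent protein. The community was pre-grown overnight to OD600 1.0, diluted to 0.3, and added at 70 µl to 384-well plates acoustically predosed with library drugs (10 µM final) for 24 h of growth in minimal SM medium. Single-auxotroph fluorescent strains set thresholds and autofluorescence correction, and each subpopulation's abundance was scored as a z-score against the vehicle-well median.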

Structure (SMILES)	z-score of subpopulation abundance
NC(=O)N1c2ccccc2CC(=O)c2ccccc21 [Oxcarbazepine]	-0.68
CCCCC(F)(F)[C@@]1(O)CC[C@H]2[C@@H](CC(=O)[C@@H]2CCCCCCC(=O)O)O1 [Lubiprostone]	-1.05
CCCCCc1ccc(C)cc1O [Amylmetacresol]	0.4
CCN(CC)CCOC(=O)c1ccc(N)cc1 [Procaine HCl]	-0.69
O=C(O)CCC(=O)Nc1ccc(S(=O)(=O)Nc2nccs2)cc1 [Succinylsulfathiazole]	-0.22
N[C@@H]1CONC1=O [D-Cycloserine]	1.05
COc1ccc2cc(C(=O)O)ccc2c1 [6-Methoxy-2-naphthoic acid]	0.27
CCC(=O)c1c(O)cc(O)cc1O [Flopropione]	-0.09
Oc1c(Cl)cc(Cl)c(Cl)c1Cc1c(O)c(Cl)cc(Cl)c1Cl [Hexachlorophene]	-1.4
CC1(C)S[C@@H]2[C@H](NC(=O)[C@H](N)c3ccc(O)cc3)C(=O)N2[C@H]1C(=O)O [Amoxicillin]	-0.63
CC[C@@]1(O)C(=O)OCc2c1cc1n(c2=O)Cc2cc3c(CN(C)C)c(O)ccc3nc2-1 [Topotecan HCl]	0.17
COCCCN1CCC(NC(=O)c2cc(Cl)c(N)c3c2OCC3)CC1 [Prucalopride]	-0.58
CO/N=C(\C(=O)N[C@@H]1C(=O)N2C(C(=O)O)=C(CSc3nc(C)c(CC(=O)O)s3)CS[C@H]12)c1csc(N)n1 [Cefodizime Sodium]	-0.39
C1N2CN3CN1CN(C2)C3 [Methenamine]	-0.63
O=C(Nc1cccc(C2=NCCN2)c1)Nc1cccc(C2=NCCN2)c1 [Imidocarb dipropionate]	-0.04
C[C@H]1c2cccc(O)c2C(O)=C2C(=O)[C@]3(O)C(O)=C(C(N)=O)C(=O)[C@@H](N(C)C)[C@@H]3[C@@H](O)[C@@H]21 [Doxycycline]	-0.26
CCc1c2c(nc3ccc(OC(=O)N4CCC(N5CCCCC5)CC4)cc13)-c1cc3c(c(=O)n1C2)COC(=O)[C@]3(O)CC [Irinotecan HCl Trihydrate]	-0.66
C/C=C\c1ccc(O)c(OC)c1 [Isoeugenol]	0.4

The molecules below were run on Saccharomyces cerevisiae BY4741 SeMeCo community (assay: z-score of subpopulation abundance vs DMSO median, subpopulation auxotrophic for U; higher = larger share of this subpopulation than in DMSO controls). Conditions: 10 µM; 24 h; SM minimal medium; subpopulation (auxotrophy): U.
In short: as §1

Structure (SMILES)	z-score of subpopulation abundance
CN(C)[C@@H](CCOc1cccc2ccccc12)c1ccccc1 [Dapoxetine HCl]	-0.41
CC1(C)S[C@@H]2[C@H](NC(=O)Cc3ccccc3)C(=O)N2[C@H]1C(=O)O.CCN(CC)CCOC(=O)c1ccc(N)cc1 [Penicillin G Procaine]	-0.07
CC(=O)Oc1ccccc1C(=O)O [Aspirin]	-0.25
Nc1ccc(S(=O)(=O)Nc2ccnn2-c2ccccc2)cc1 [Sulfaphenazole]	0.18
C[C@@H]1CC(=O)NN=C1c1ccc(NN=C(C#N)C#N)cc1 [Levosimendan]	0.92
CCN1CCC[C@H]1CNC(=O)c1cc(S(N)(=O)=O)ccc1OC [Levosulpiride]	0.41
CN1CCN(CCCN2c3ccccc3Sc3ccc(C(F)(F)F)cc32)CC1 [Trifluoperazine 2HCl]	0.38
COc1ccc2c(c1)c(CC(=O)OCC(=O)O)c(C)n2C(=O)c1ccc(Cl)cc1 [Acemetacin]	-0.02
CC[C@H]1OC(=O)[C@H](C)[C@@H](O[C@H]2C[C@@](C)(OC)[C@@H](O)[C@H](C)O2)[C@H](C)[C@@H](O[C@@H]2O[C@H](C)C[C@H](N(C)C)[C@H]2O)[C@](C)(O)C[C@@H](C)CN(C)[C@H](C)[C@@H](O)[C@]1(C)O [Azithromycin]	-0.41
Clc1ccccc1C(c1ccccc1)(c1ccccc1)n1ccnc1 [Clotrimazole]	-0.04
CO/N=C(\C(=O)N[C@@H]1C(=O)N2C(C(=O)O)=C(CSc3nc(=O)c(O)nn3C)CS[C@H]12)c1csc(N)n1 [Ceftriaxone Sodium Trihydrate]	0.09
CCOC(=O)C1=C(C)NC(C)=C(C(=O)OC)C1c1cccc(Cl)c1Cl (configuration not stated) [Felodipine]	-6.72
O=C1CCc2cc(OCCCCc3nnnn3C3CCCCC3)ccc2N1 [Cilostazol]	-0.86
COc1cc(NS(=O)(=O)c2ccc(N)cc2)ncn1 [Sulfamonomethoxine]	1.19
Nc1nc2ccc(OC(F)(F)F)cc2s1 [Riluzole]	-0.8
NC(=O)N1c2ccccc2CC(=O)c2ccccc21 [Oxcarbazepine]	0.16
CCCCC(F)(F)[C@@]1(O)CC[C@H]2[C@@H](CC(=O)[C@@H]2CCCCCCC(=O)O)O1 [Lubiprostone]	0.27

Structure (SMILES)	z-score of subpopulation abundance
CCCCCc1ccc(C)cc1O [Amylmetacresol]	0.39
CCN(CC)CCOC(=O)c1ccc(N)cc1 [Procaine HCl]	-0.15
O=C(O)CCC(=O)Nc1ccc(S(=O)(=O)Nc2nccs2)cc1 [Succinylsulfathiazole]	0.33
N[C@@H]1CONC1=O [D-Cycloserine]	-1
CCOC(=O)C1=C[C@]2(CC)CCCN3CCc4c(n1c1ccccc41)[C@@H]32 [Vinpocetine]	0.11
COc1ccc2cc(C(=O)O)ccc2c1 [6-Methoxy-2-naphthoic acid]	-1.91
Oc1c(Cl)cc(Cl)c(Cl)c1Cc1c(O)c(Cl)cc(Cl)c1Cl [Hexachlorophene]	0.01
CCCCCCCCc1ccc(CCC(N)(CO)CO)cc1 [Fingolimod]	-1.09
CC1(C)S[C@@H]2[C@H](NC(=O)[C@H](N)c3ccc(O)cc3)C(=O)N2[C@H]1C(=O)O [Amoxicillin]	0.14
CCCc1nc(C)c2c(=O)nc(-c3cc(S(=O)(=O)N4CCN(CC)CC4)ccc3OCC)[nH]n12 [Vardenafil HCl Trihydrate]	1.19
CCC(C)(C)C(=O)O[C@H]1C[C@@H](C)C=C2C=C[C@H](C)[C@H](CC[C@@H]3C[C@@H](O)CC(=O)O3)[C@H]21 [Simvastatin]	0.43
COCCCN1CCC(NC(=O)c2cc(Cl)c(N)c3c2OCC3)CC1 [Prucalopride]	0.73
CO/N=C(\C(=O)N[C@@H]1C(=O)N2C(C(=O)O)=C(CSc3nc(C)c(CC(=O)O)s3)CS[C@H]12)c1csc(N)n1 [Cefodizime Sodium]	0.88
CNCC[C@H](Oc1cccc2ccccc12)c1cccs1 [Duloxetine]	-0.4
O=C(Nc1cccc(C2=NCCN2)c1)Nc1cccc(C2=NCCN2)c1 [Imidocarb dipropionate]	0.07
C[C@H]1c2cccc(O)c2C(O)=C2C(=O)[C@]3(O)C(O)=C(C(N)=O)C(=O)[C@@H](N(C)C)[C@@H]3[C@@H](O)[C@@H]21 [Doxycycline]	-0.63
C/C=C\c1ccc(O)c(OC)c1 [Isoeugenol]	0.4
